100 molecules from PubChem BioAssay AID1063 (University of Pittsburgh Molecular Library Screening Center, 2008) can be followed below.

Each structure is given as a SMILES string. The campaign covered roughly 200,000 compounds. About 18,000 (9%) were called active. Cut-off read from the data, not from the text of the source: active = inhibition above about 50%; inactive = the rest. Shown is part of a subset that was picked to be rich in actives.

The nature of the assay: antileishmanial activity against promastigotes – primary screen (AID 1063).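 Note: promastigotes grown with compound for 44 hours at 28 °C.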 The note with it: Leishmania major promastigotes, resazurin fluorescence viability; at 10 µM; active compounds read high.
Regarding `Cc1ccc(-c2nn(-c3cccc(F)c3)cc2CNCCc2ccncc2)o1`, the inhibition was 56.8% (active). For `O=C(CCN1C(=O)c2ccccc2C1=O)NCCCn1ccnc1` the value was -10.1% (inactive); for `S=c1[nH]nc(NCCc2ccccc2)s1`, -6.01% (inactive); for `CC(CC(=O)C1C(C)C=CCC1(C)C)NNC(N)=O` (stereo not given), -5.44% (inactive). For `COc1ccc(C2SCCN2S(=O)(=O)c2ccccc2)cc1OC` (stereo not given) the value was 22.3% (inactive). For `CC(=O)Nc1ccc(S(=O)(=O)N2CCSCC2)cc1` the value was 0.03% (inactive). In the case of `Cc1oc2cc([N+](=O)[O-])c(O)c([N+](=O)[O-])c2c1C(=O)c1ccc(Br)cc1`, the inhibition is -8.1% (inactive).

In the case of `S=C(Nc1ccc(Br)cc1Cl)N1CCC2(CC1)OCCO2`, the inhibition is -4.82% (inactive). For `O=C(/C=C/c1ccc(OCc2c(F)cccc2Cl)cc1)N1CCOCC1` the value was 35.5% (inactive); for `CC(C)C(C)(C#N)NC(=O)CSc1nncn1-c1ccccc1` (stereo not given), -0.78% (inactive); for `NS(=O)(=O)c1ccc(NC(=O)/C=C/c2ccccc2Cl)cc1`, 0.13% (inactive). For `Nc1nc(SCC(=O)NNc2c(Cl)cc(Cl)cc2Cl)n[nH]1` the value was -7.01% (inactive); for `O=C(Nc1nc2cc3c(cc2s1)OCCO3)c1cccc(S(=O)(=O)N2CCOCC2)c1`, 99.1% (active). For `Cc1ccc(S(=O)(=O)N(C)C)cc1NC(=O)c1ccccc1Br` the value was -1.67% (inactive); for `O=C1Nc2cc(Cl)c(Cl)cc2N(O)N1c1ccccc1Cl`, -6.67% (inactive).

On to `COc1ccc(C(=O)Nc2ccc(CN3CCOCC3)cc2)cc1`, for which the inhibition was 0.71% (inactive). Next, `CCOC(=O)CSc1nc2ccc(C)cc2[nH]1`: -4.89% (inactive); `COc1ccccc1NC(=O)CSc1nnc(-c2ccoc2C)n1CCc1ccccc1`: 76.2% (active).

For the molecule `CCCCNC(=S)N/N=C1\CCCCc2ccccc21`, the inhibition was 97.5% (active). As for `C=C1c2cc(CC)ccc2NC(=O)N1c1ccc(C)cc1`, the inhibition was 12.2% (inactive). Next, `CN(CCN1CCOCC1)Cc1nc(-c2ccc3c(c2)OCO3)no1`: 39.3% (inactive); `CC(C)=C1SC(N2CCN(c3cccc(C)c3)CC2)=NC1=O`: 1.42% (inactive); `O=C1N=C(N2CCCC2)S/C1=C\c1cccc(Br)c1`: 96.6% (active).

As for `CN1C(=O)/C(=C\c2cc(Br)cs2)c2ccccc21`, the inhibition is 13.9% (inactive).

In the case of `S=c1[nH]nc(-c2cccnc2)n1/N=C/C(Cl)=C\c1ccccc1`, the inhibition is 86% (active). As to `COc1cc2c(cc1OC)C(Nc1ccc(S(N)(=O)=O)cc1)=NC(C)(C)C2`, the inhibition is -2.7% (inactive). For `CC(C)OCCCNC(=O)c1cc(Sc2ccc(F)cc2)nc2ccccc12` the value was 50.2% (active). For `O=C(NCCCn1ccnc1)C(=O)c1cn(CC(=O)N2CCCCCC2)c2ccccc12` the value was 10.8% (inactive); for `Cc1ccc(N=Nc2c(C)[nH]n(-c3ccccc3)c2=O)cc1`, -5.3% (inactive); for `O=C(NNC(=S)NCc1ccco1)C(c1ccccc1)c1ccccc1`, 45.2% (inactive). On to `CC1CC1C(=O)OCC(=O)c1c(N)n(C)c(=O)n(C)c1=O` (stereo not given), for which the inhibition is -4.6% (inactive). On to `CCOC(=O)NC(=O)/C(C#N)=C\c1ccccc1`, for which the inhibition was -7% (inactive). For `COc1ccc(NC(=O)c2cc3nc(-c4ccccc4)cc(C)n3n2)cc1OC` the value was 19.4% (inactive); for `N#Cc1c(C(F)(F)F)cc(-c2ccc(Cl)cc2)nc1SCC(=O)O`, -6.26% (inactive); for `CCn1c(CSc2nc(C)cc(C)n2)nnc1SCC(N)=O`, -0.87% (inactive).

In the case of `Cc1cc(C(=O)COC(=O)C2CC2)c(C)n1-c1ccc(F)cc1`, the inhibition was -2.35% (inactive). For `O=C(CC(=O)Nc1ccc(Cl)c(Cl)c1)N/N=C/c1ccc(O)cc1` the value was 59.3% (active). For `NS(=O)(=O)c1ccc(CCNC(=O)c2ccc(Cl)cc2[N+](=O)[O-])cc1` the value was 6.41% (inactive). Next, `CCOc1ccc(NC(=S)N2CCCCCC2)cc1`: 3.65% (inactive). On to `Cc1nn(C)c(C)c1CN(C(=O)CCc1nnc(Cc2c[nH]c3ccccc23)o1)C(C)C`, for which the inhibition was -4.01% (inactive). For `CCOc1cc2[nH]c(=O)n(Cc3ccc(C(=O)NCCCN4CCCC4=O)cc3)c(=O)c2cc1OCC` the value was -1.97% (inactive). Turning to `Cc1ccc(-c2cn(S(=O)(=O)c3cccc([N+](=O)[O-])c3)nc2N)cc1`, the inhibition is 3.16% (inactive).

Regarding `COC(=O)c1ccc(Cc2ccccc2)o1`, the inhibition was -4.65% (inactive). Next, `COc1cc(Cl)c(S(=O)(=O)n2cnc(C)c2)cc1Cl`: 2.35% (inactive); `CC(C)CC[n+]1ccn(C2=C([O-])c3ccccc3C(=O)/C2=N\S(=O)(=O)c2ccccc2)c1`: 77.1% (active). Next, `Cn1cc(CN2CCC(C(O)CCc3ccccc3)CC2)c(-c2ccccc2F)n1` (stereo not given): -2.53% (inactive).

Take `O=C(Cc1ccc([N+](=O)[O-])cc1)N/N=C/c1ccco1`: the inhibition is 2.95% (inactive). Next, `COc1cc(N2C(=O)c3ccccc3C2=O)c(Cl)cc1C(=O)OCC(=O)N1CCOCC1`: 16.7% (inactive); `CC1CCCCC1NC(=O)CN1CCC(O)(c2ccc3c(c2)OCO3)CC1` (stereo not given): 30.1% (inactive); `CCCCOc1ccc(C(=O)NCc2ccco2)cc1`: -3.02% (inactive).

On to `CC1=C/C(=N\S(=O)(=O)c2ccccc2)C(C(C)C)=CC1=O`, for which the inhibition is -0.21% (inactive).

With `Cc1ccccc1OCCC(=O)OCC(=O)NC(C)c1ccccc1` (stereo not given), the inhibition is 1.48% (inactive). For `C=CCOc1ccc(Cl)cc1CNCCCN1CCOCC1` the value was 69.1% (active); for `Cc1ccccc1N1C(=O)C(Oc2ccc(Cl)cc2)C1CNCC1CCCO1` (stereo not given), 14.7% (inactive). For `COc1ccccc1C(=O)N1CC2(C)CC1CC(C)(C)C2` (stereo not given) the value was -5.56% (inactive); for `CCOc1cc(CNCCN(C)C)c(Cl)cc1OCC(=O)NCCc1ccccc1`, 99% (active); for `CC(=O)Nc1ccc(NC(=S)NC(=O)/C=C/c2ccccc2)cc1`, -1.29% (inactive). As to `CC(O)c1cccc(NC(=O)Cc2cccc3ccccc23)c1` (stereo not given), the inhibition is 4.7% (inactive). For `COc1ccc(CCNC(=O)Cn2c(=O)n(CC3CCCO3)c(=O)c3ccccc32)cc1OC` (stereo not given), the inhibition is -4.82% (inactive). Regarding `COc1ccc(-c2csc(NC(=O)COC(=O)c3ccc(Br)o3)n2)cc1`, the inhibition was 95.2% (active). Next, `COC(=O)C1=C(Nc2ccc(OC)cc2)C=C(C)C(C(=O)OC)C1c1ccc(C)cc1` (stereo not given): 24.6% (inactive); `COc1ccc(/C=C/C(=O)Nc2ccc3c(c2)OCCO3)cc1OC`: 13.8% (inactive); `O=C(CCN1CCc2ccccc2C(O)(c2ccccc2)C1)c1ccc2c(c1)OCCO2` (stereo not given): 95.3% (active).

As to `Cc1[nH][nH]c(=O)c1C(c1ccc(-c2ccc(Cl)cc2)o1)c1c(C)[nH][nH]c1=O`, the inhibition was 100% (active). Consider `CC1(C)CC(=O)C=C(N2CCOCC2)C1`, for which the inhibition is -0.57% (inactive).

For the molecule `Cc1ccc(-n2c(N)c(C(=O)N3CCOCC3)sc2=S)c(C)c1`, the inhibition was 6.62% (inactive). For the molecule `c1ccc(COc2ccccc2CNCc2cccnc2)cc1`, the inhibition was 75% (active). Next, `CCCC(=O)NC(=S)Nc1ccc(CN2CCOCC2)cc1`: 5.07% (inactive). Next, `Cc1cccc(NC(=O)/C(=C\c2ccco2)NC(=O)c2ccccc2)c1`: 3.51% (inactive); `CNc1[nH]ncc1[N+](=O)[O-]`: -7.01% (inactive); `COc1cc(CN2CC(C)CC(C)C2)cc([N+](=O)[O-])c1O` (stereo not given): 16.2% (inactive). As to `Cc1nc(S(=O)(=O)c2ccc(Br)cc2)nc2c1CCC2`, the inhibition was -6.99% (inactive). For `Cc1ccccc1Nc1nc(N)nc(CN2CCN(c3ccccn3)CC2)n1`, the inhibition was 0.34% (inactive). For `O=C(COC(=O)c1ccc(F)cc1)Nc1nc2ccc([N+](=O)[O-])cc2s1` the value was -3.1% (inactive). With `COc1ccc(NC(=S)Nc2ccc(S(N)(=O)=O)cc2)c(C)c1`, the inhibition was 5.95% (inactive). For `OCC(O)CN(c1ccccc1)c1ccccc1` (stereo not given) the value was -1.63% (inactive); for `COc1ccc(S(=O)(=O)N(C)C)cc1NC(=O)CSc1ncccn1`, 6.96% (inactive); for `CCOC(=O)c1cnc(-n2nc(C)cc2C)nc1NNc1cc(C)nc(-c2ccccc2)n1`, 100% (active). For `COc1nc(N=C(N)N)nc2c(C)cccc12` the value was 29% (inactive); for `COc1cccc(NC(=O)c2ccc(Cn3cc([N+](=O)[O-])cn3)o2)c1`, 47.4% (inactive); for `CCOC(=O)C(=CNc1cccc(C)n1)C(=O)OCC`, -3.94% (inactive). For `COCC(=O)N=Nc1c(O)[nH]c2ccccc12` the value was -1.1% (inactive); for `CCOc1ccc2nc(/N=C/c3nc(-c4ccccc4)oc3O)sc2c1`, 54.2% (active).

As for `O=c1c2ccccc2c(-c2ccccc2)nn1-c1ccccn1`, the inhibition was -0.99% (inactive). For `CN(CCc1cn[nH]c1)C(=O)CC1C(=O)NCCN1Cc1cccc(Oc2ccccc2)c1` (stereo not given) the value was 0.64% (inactive); for `O=C(Nc1cccnc1)c1cccc(S(=O)(=O)N2CCCC2)c1`, -5.74% (inactive); for `O=C(CN1CCOCC1)Nc1c(Cl)cc(Cl)cc1Cl`, -3.49% (inactive).

Regarding `c1ccc2c(c1)C(=NC1CCCCC1)NC2=NC1CCCCC1`, the inhibition was 100% (active). For `COCCNC(=S)Nc1cc(S(=O)(=O)N2CCOCC2)ccc1N1CCCCC1`, the inhibition was -2.67% (inactive). For `C/C(=C\C(=O)c1cccnc1)Nc1ccc(C)c(C)c1` the value was 20.1% (inactive); for `O=C(NCCc1ccccc1)/C(=C\c1ccc([N+](=O)[O-])cc1)NC(=O)c1ccccc1`, -2.32% (inactive); for `C[C@@H](C(=O)N1CCNCC1)n1cc(CCC(=O)O)nn1`, -3.38% (inactive). In the case of `CCCn1c(=NC(C)=O)c(C(=O)OCC)cc2c(=O)n3ccccc3nc21`, the inhibition was 7.11% (inactive). For `COc1ccc(C=Nc2cccc3ncccc23)cc1` the value was -0.39% (inactive); for `CCc1cc2c(=O)c(-c3ccc(F)cc3)c(C(F)(F)F)oc2cc1OCC(=O)O`, 0.79% (inactive). Regarding `O=C(CSc1nn(-c2ccc(F)cc2)c(=S)s1)NC1CCS(=O)(=O)C1` (stereo not given), the inhibition was 2.16% (inactive). Next, `Cn1c(SCC(=O)NC2CCCCC2)nnc1-c1ccc(N)cc1`: -1.08% (inactive); `O=C(CSc1nnc2ccc(-c3ccncc3)nn12)N1CCCCC1`: 20.4% (inactive). Next, `CCn1nc(C)c(CN2CCN(Cc3ccc(OC)c(C)c3C)C(CCO)C2)c1C` (stereo not given): 5.83% (inactive); `FC(F)(F)c1cccc(NC(=S)Nc2cccc(Cl)c2)c1`: 75.6% (active).

A word on the inhibition: it is the change of the read-out against control, counted positive when it falls.
